From PubChem BioAssay AID956 (National Center for Advancing Translational Sciences (NCATS), 2007)
The other results are listed elsewhere or left out. Where a call stands in place of a potency, no number is given. Results filed as inconclusive are left out. Calls of active or inactive are those of the source. The call rests on the fitted dose curve.

Target: Amyloid-beta precursor protein (Homo sapiens) (UniProt P05067)
Experiment: Beta amyloid ThS binding assay
Conditions: Abeta1-42 fibrillization, thioflavin S fluorescence, overnight 37 C
Procedure: NIH Molecular Libraries Screening Centers Network [MLSCN] NIH Chemical Genomics Center [NCGC] MLSCN Grant: 1 X01 MH079825-01 Assay Provider: Jeffrey A. Kuret, Ohio State University NCGC Assay Overview: Alzheimer disease is characterized by the accumulation of proteinacious aggregates comprised of tau and beta-amyloid. The protein components of each lesion can be induced to form filaments under experimentally tractable times when incubated in vitro with anionic inducers such as alkyl sulfate detergents or fatty acids. […] Here we describe the in vitro fibrillization of beta-amyloid 1-42 (Abeta1-42). Abeta1-42 proteins were induced to form filaments by incubation overnight at 37 C in the presence of arachidonic acid. […] Small molecules capable of ThS displacement or antagonizing fibrillization result in a decrease in ThS fluorescence, allowing determination of binding affinities for molecules screened.
NCGC Assay Protocol Summary Human Beta amyloid peptide 1-42 (American Peptide Co., Sunnyvale, CA) was resuspended in hexafluoroisopropanol (by vortexing in a glass vial) to a final concentration of 1 mM. […] Fluorescence (ex = 440 nm; em = 485 nm) was measured after brief shaking (10 s) in a FlexStation plate reader (Molecular Devices, Sunnyvale, CA) operated at sensitivity 10, automatic PMT. […]

Amyloid-beta precursor protein (Homo sapiens), sequence (P05067 whole entry, looked up): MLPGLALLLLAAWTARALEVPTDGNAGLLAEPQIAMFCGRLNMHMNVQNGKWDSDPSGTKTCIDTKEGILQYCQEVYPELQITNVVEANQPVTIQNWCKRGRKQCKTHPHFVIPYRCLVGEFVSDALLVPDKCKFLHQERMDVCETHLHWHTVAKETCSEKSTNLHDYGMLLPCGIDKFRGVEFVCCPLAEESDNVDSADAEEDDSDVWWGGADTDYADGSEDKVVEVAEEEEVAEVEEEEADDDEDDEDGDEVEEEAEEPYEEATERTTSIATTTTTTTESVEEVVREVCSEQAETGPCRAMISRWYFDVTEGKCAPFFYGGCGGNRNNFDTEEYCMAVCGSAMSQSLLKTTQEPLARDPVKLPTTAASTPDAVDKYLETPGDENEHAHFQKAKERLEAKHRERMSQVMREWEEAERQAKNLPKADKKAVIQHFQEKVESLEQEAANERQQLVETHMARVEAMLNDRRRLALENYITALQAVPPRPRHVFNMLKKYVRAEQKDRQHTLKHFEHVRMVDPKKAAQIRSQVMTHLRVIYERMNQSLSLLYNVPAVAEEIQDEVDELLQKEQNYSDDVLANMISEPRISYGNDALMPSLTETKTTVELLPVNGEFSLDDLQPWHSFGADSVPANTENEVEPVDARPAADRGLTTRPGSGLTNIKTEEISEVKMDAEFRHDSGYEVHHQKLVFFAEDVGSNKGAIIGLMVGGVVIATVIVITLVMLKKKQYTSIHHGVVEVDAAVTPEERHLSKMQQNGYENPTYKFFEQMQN

Structure (SMILES)	outcome	Potency
O=C(CCCCn1c(=O)[nH]c2ccccc2c1=O)NCc1ccc2c(c1)OCO2	inactive	–
Oc1ccc(O)c2c(O)cccc12	–	4.52 µM (active)
